Bioassay records as filed in PubChem BioAssay.
12-hLO inh – 12-hLO (ALOX12) enzyme inhibition | P18054 | purified 12-hLO, xylenol orange hydroperoxide absorbance | Potency, µM (top dose mostly 57.1 µM), for the others: top-dose activity change, negative = inhibition, hits mostly inhibitors | 150,000 compounds, 0.12% hits | AID 1452; active = well fitted inhibition curve with a large enough effect; inconclusive = small, poorly fitted or top-dose-only effect; note: potency is the fitted concentration of half-maximal effect; nearly all actives have a fitted effect of over 55% in size
Target sequence (P18054 whole entry, looked up): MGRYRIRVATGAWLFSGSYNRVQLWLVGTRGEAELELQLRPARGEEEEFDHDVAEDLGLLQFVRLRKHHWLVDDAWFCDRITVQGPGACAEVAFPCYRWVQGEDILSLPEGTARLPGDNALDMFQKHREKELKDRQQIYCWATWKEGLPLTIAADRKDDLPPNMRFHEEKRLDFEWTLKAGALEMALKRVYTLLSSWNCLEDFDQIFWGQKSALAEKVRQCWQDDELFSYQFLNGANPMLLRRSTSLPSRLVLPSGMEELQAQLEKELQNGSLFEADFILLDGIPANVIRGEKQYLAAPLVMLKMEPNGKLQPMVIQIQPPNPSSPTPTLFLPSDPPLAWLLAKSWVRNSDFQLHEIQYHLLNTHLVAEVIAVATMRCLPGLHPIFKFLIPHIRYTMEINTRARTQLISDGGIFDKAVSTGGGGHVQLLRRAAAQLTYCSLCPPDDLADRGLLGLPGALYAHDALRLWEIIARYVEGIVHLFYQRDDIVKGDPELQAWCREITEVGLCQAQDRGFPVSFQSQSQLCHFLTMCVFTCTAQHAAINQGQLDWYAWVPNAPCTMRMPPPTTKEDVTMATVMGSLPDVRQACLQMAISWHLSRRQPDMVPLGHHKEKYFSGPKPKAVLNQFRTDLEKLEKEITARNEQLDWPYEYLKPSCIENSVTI
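Hydroperoxide output read as Fe(III)-xylenol orange absorbance, 573-to-405 nm ratio, after 30 min reaction with 40 uM arachidonic acid. Enzyme: 150 nM purified human 12hLO, 15 min compound preincubation; 25 mM Hepes pH 7.0, room temperature.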
LMNA splice mod – LMNA splicing modulation | HeLa LMNA splicing GFP/RFP minigene ratio, 48 h | Potency, µM (titrated, usually from 46.1 µM), for the others: at the highest dose ratio change, negative = inhibition, most hits filed as inhibitors | 200,000 compounds, 0.01% hits | AID 1487; active = well fitted inhibition curve with a large enough effect in the signal ratio, with a control signal flat, not every such curve was filed as active; inconclusive = small, poorly fitted or top-dose-only effect, or effect the other way, or a change in a side signal; the % refers to the signal ratio; note: potency is the fitted concentration of half-maximal effect
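S3 HeLa stable clones carrying a lamin A-EGFP splicing minigene plus DsRed2 were seeded at 600 cells/well in Opti-MEM with 2% FBS, pin-dosed and incubated 48 h at 37°C. Acumen cytometry (488 nm) gave the GFP/RFP total-intensity ratio.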
HPGD block – blocks human HPGD enzyme activity. P15428. Potency, µM, for inactives: at the highest dose activity change, negative = inhibition, hits mostly inhibitors. purified HPGD, NADH fluorescence kinetic, PGE2 substrate. AID 894. 150,000 compounds, 4.3% hits; note: potency is the fitted concentration of half-maximal effect
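20 nM HPGD preincubated 15 min at room temperature with compound in 50 mM Tris-HCl pH 8, 0.01% Tween 20. Started with 1 mM NAD+ and 30 uM prostaglandin E2; NADH fluorescence (360/450 nm) read 5 times over 30-s intervals, last minus first.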
ALDH1A1 inh – inhibitors of human aldehyde dehydrogenase 1A1; Potency, µM (top dose mostly 75.3 µM), inactives show top-dose activity, negative = inhibition, usual class: inhibitors; Purified ALDH1A1, NADH fluorescence, propionaldehyde substrate; AID 1030; 220,000 compounds, 7.3% hits;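 note: potency is the fitted concentration of half-maximal effect; plate controls were no enzyme wells and a reference inhibitor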
PNC assembly inh – inhibitors of perinucleolar compartment assembly. 140,000 compounds, 3.1% hits. PC3M PTB-GFP, PNC prevalence imaging, 16 h; active compounds read low. activity change (PNC), negative = inhibition, % at 10 µM;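 active = readout at or below -70, meaning at least 70% loss of cells showing the perinucleolar compartment, a nuclear body marking cancer cells; inconclusive = readout between -30 and a set limit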;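 note: plate controls were DMSO wells for no effect and camptothecin positive control wells for full effect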
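Compounds are pinned in duplicate onto adhered PC3M cells stably expressing GFP-tagged PTB and incubated 16 h at 37 C. Cells are then fixed, nuclei stained with Hoechst, and PNC-positive cells counted.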
* = called active by the depositor; [ ] = another dose, or the depositor's remark. Rows were chosen to be rich in hits. Some 10% of all compounds tested hit in one or more screens of this group. Unless noted, calls come from the whole dose curve; as a rule, active = well fitted inhibition curve with a large enough effect (not every such curve was filed as active); inconclusive = small, poorly fitted or top-dose-only effect, or another doubt; inactive = no such curve, though single readings can be large or run the other way. Unless noted, % is set by controls: 0 for no effect and ±100 for the full control effect.

Screening O=C(c1cc2c(s1)CCCCC2)N1CCN(c2ncccn2)CC1 returned 12-hLO inh 0%, LMNA splice mod -11%, HPGD block -12%, ALDH1A1 inh 14µM* and PNC assembly inh 37.
For CCC(C)/C(C)=N/NC(=O)c1cn(-c2ccccc2)nc1-c1ccccc1 (stereo unspecified) the results were 12-hLO inh 2%, LMNA splice mod -7%, HPGD block 0%, ALDH1A1 inh 6.3µM* and PNC assembly inh 27.
`Cc1nc2cnc(Oc3ccccc3)nc2n(-c2ccccc2)c1=O` gave 12-hLO inh -2%, HPGD block -10% and ALDH1A1 inh 22µM*.
`CC(Oc1ccccc1)C(=O)Nc1cccc(-c2cn3cccnc3n2)c1` (stereo unspecified) gave LMNA splice mod -15%[46 µM].
O=C(CCNc1cccc(Cl)c1)c1cccs1 was read as 12-hLO inh 3%, LMNA splice mod inconclusive, HPGD block -12%, ALDH1A1 inh 1.3µM* and PNC assembly inh -5.
`Nc1nc(SCc2ccc([N+](=O)[O-])cc2)c2ncn([C@@H]3O[C@H](CO)[C@H](O)[C@H]3O)c2n1` gave LMNA splice mod -18%, HPGD block 25µM* and ALDH1A1 inh -13%.
For CCOC(=O)CC(=O)CSc1nc2c(sc(=S)n2-c2ccc(OCC)cc2)c(=O)[nH]1 the results were 12-hLO inh -14%, LMNA splice mod inconclusive, HPGD block -20%, ALDH1A1 inh inconclusive and PNC assembly inh -8.
For Cc1oc2nc(SCC(=O)N3CCCCC3)nc(N)c2c1C the results were 12-hLO inh -2%, LMNA splice mod -1%, HPGD block 1.4µM*, ALDH1A1 inh inconclusive and PNC assembly inh 4.
`COc1ccc(CC(NC(C)=O)C(=O)NC2CCN(c3nnnn3-c3ccccc3)CC2)cc1` (stereo unspecified) gave 12-hLO inh -3%, LMNA splice mod 0%, HPGD block -8%, ALDH1A1 inh 2.5µM* and PNC assembly inh -10.
`O=C(O)c1ccc2c(c1)C(=O)/C(=C/c1ccccc1)C2=O` gave 12-hLO inh -1%, LMNA splice mod -9%, HPGD block 13µM*, ALDH1A1 inh -15% and PNC assembly inh -6.
For OC(COc1ccc(CN2CCCCO2)cc1)CN1CCCCC1 (stereo unspecified) the results were LMNA splice mod 22%[46 µM] and ALDH1A1 inh 7%.
For C=CCn1c(COc2ccc(Cl)cc2)nnc1SCC(=O)NCC(=O)OCC the results were 12-hLO inh -6%, LMNA splice mod 2%, HPGD block -3%, ALDH1A1 inh inconclusive and PNC assembly inh -21.
Screening NC(=[SH+])N=N/C=C1/C=CC=CN1.O=S(=O)(O)O.[Fe] returned HPGD block -11% and ALDH1A1 inh inconclusive.
Screening O=C(c1ccccc1)c1ncc(C(F)(F)F)cc1Cl returned 12-hLO inh 1%, LMNA splice mod 0%, HPGD block 32µM*, ALDH1A1 inh -6% and PNC assembly inh 27.
S=c1[nH]nc(Cc2noc3ccccc23)n1-c1ccccc1 was read as ALDH1A1 inh -2%.
COc1ccc(C(=O)NNc2ccccc2)cc1 was read as 12-hLO inh 12%, LMNA splice mod -10%, HPGD block -18%, ALDH1A1 inh 28µM* and PNC assembly inh 18.
Screening COc1ccc(NC(=O)COC(=O)C2CC3C=CC2C3)cc1 (stereo unspecified) returned LMNA splice mod -24%[46 µM] and ALDH1A1 inh -10%.
`CSc1cccc(NC(=O)C2CCN(c3nc4ccccc4[nH]3)CC2)c1` gave LMNA splice mod -3%[46 µM].
For CCN1CCCc2cc(CN(CCN3CCOCC3)C(=S)Nc3cc(F)cc(F)c3)ccc21 the results were LMNA splice mod 24%[46 µM] and ALDH1A1 inh inconclusive.
Screening N#Cc1ccc(CN2CCC3(CCNCC3)CC2)cc1 returned 12-hLO inh 4%, HPGD block -3% and ALDH1A1 inh -6%.
For O=C(OC(C(=O)NC1CCCC1)c1ccccc1F)c1ccco1 (stereo unspecified) the results were 12-hLO inh 3%, LMNA splice mod -6%, HPGD block -8%, ALDH1A1 inh -7% and PNC assembly inh -139*.
Screening CCCCCCNC(=O)c1ccc(Br)o1 returned 12-hLO inh 3%[0.00818 µM], LMNA splice mod 7%, HPGD block inconclusive, ALDH1A1 inh -8%[120 µM] and PNC assembly inh 6.
`Cc1ccc(C)c(NC(=S)NC(NC(=O)OCc2ccccc2)C(Cl)(Cl)Cl)c1` (stereo unspecified) gave 12-hLO inh -3%, LMNA splice mod -2%, HPGD block -6%, ALDH1A1 inh -11% and PNC assembly inh -13.
Screening COc1ccc(-c2nc3cnc(Oc4ccccc4)nc3n(C3CC3)c2=O)cc1 returned 12-hLO inh -2%, HPGD block inconclusive and ALDH1A1 inh inconclusive.
Cc1ccc(Nc2ncnc(N)n2)cc1 was read as ALDH1A1 inh -2%.
CCCCn1nnnc1SCC(=O)Nc1sc2c(c1C#N)CCCC2 was read as 12-hLO inh -20%, LMNA splice mod inconclusive, HPGD block -14%, ALDH1A1 inh 28µM* and PNC assembly inh -2.
For NC(=O)c1ccc(NC(=O)COC(=O)/C=C/c2cccs2)cc1 the results were ALDH1A1 inh 2%.
For Cc1ccc(NC(=O)CSc2ccc(-c3ccco3)nn2)cc1 the results were ALDH1A1 inh 3.2µM*.
O=C(CSCc1c(Cl)cccc1Cl)NCC1CCCO1 (stereo unspecified) was read as 12-hLO inh -5%, LMNA splice mod 6%, HPGD block 5µM*, ALDH1A1 inh inconclusive and PNC assembly inh 54.
For O=C(CCSCc1ccc(Cl)cc1)NCCC1=CCCCC1 the results were 12-hLO inh -1%, LMNA splice mod 0%, HPGD block -30%, ALDH1A1 inh 3% and PNC assembly inh -8.
For Cc1ccc(-n2[nH]c(C)c(C=Nc3ccc(S(=O)(=O)Nc4nccs4)cc3)c2=O)cc1 the results were 12-hLO inh -1%, LMNA splice mod -11%, HPGD block inconclusive, ALDH1A1 inh -16% and PNC assembly inh 15.
`COc1ccc(CNC(=O)C(C)Sc2ccc(C)cc2)cc1` (stereo unspecified) gave ALDH1A1 inh 14µM*.
`CCc1cc2c(=O)c(-c3ccc(F)cc3)c(C)oc2cc1OCC(=O)O` gave LMNA splice mod 12%[46 µM] and ALDH1A1 inh 35µM*.
